# Experimental data taken from article PMC7862700, “An all-to-all approach to the identification of sequence-specific readers for epigenetic DNA modifications on cytosine”.
# What was measured:
# Test in all cases: DAPPL (digital affinity profiling via proximity ligation, sequencing); 10 mM Tris-HCl pH 7.5, 50 mM NaCl, 1 mM DTT, 4% glycerol, room temperature, 30 min; GST-TFs on glutathione beads, 16-mer random dsDNA library, 0.1% formaldehyde crosslink after washing; high values mean tight binding
# Settings in all cases: protein: recombinant; tags: N-terminal GST; dsDNA, one strand shown
# FLI1 = target: T1, FLI1 (Homo sapiens, UniProt Q01543 1-452)
# T1 sequence: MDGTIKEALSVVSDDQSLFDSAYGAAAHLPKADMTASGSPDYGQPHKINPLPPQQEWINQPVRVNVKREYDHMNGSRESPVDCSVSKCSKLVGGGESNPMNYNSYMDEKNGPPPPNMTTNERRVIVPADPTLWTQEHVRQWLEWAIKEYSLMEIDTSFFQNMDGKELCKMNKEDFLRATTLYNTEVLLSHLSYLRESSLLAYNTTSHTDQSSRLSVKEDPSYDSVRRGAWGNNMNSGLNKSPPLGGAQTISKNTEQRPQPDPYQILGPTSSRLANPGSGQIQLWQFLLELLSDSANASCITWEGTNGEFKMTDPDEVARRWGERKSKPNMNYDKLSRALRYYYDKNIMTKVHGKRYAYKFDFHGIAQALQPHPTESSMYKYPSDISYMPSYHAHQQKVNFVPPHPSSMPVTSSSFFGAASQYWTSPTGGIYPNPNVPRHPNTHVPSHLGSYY
# Summary of the method: (§1)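 The binding signal reported is, for every hexamer, its read frequency for a factor over its read frequency for the tag-only sample. Reads came from pools of yeast-expressed, GST-fused human transcription factors on glutathione beads, barcoded with DNA and mixed with that sample, which were incubated with 200 nmole of a random double-stranded 16-mer DNA library in Tris/NaCl/DTT/glycerol buffer at room temperature for 30 min. After washing, the pools were crosslinked with 0.1% formaldehyde, proximity-ligated with BsaI/T4 ligase for 1 h at 37 °C, PCR-amplified and sequenced on an Illumina NextSeq500.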
# ELK1 = target: T2, ELK1 (Homo sapiens, UniProt P19419 1-428)
# T2 sequence: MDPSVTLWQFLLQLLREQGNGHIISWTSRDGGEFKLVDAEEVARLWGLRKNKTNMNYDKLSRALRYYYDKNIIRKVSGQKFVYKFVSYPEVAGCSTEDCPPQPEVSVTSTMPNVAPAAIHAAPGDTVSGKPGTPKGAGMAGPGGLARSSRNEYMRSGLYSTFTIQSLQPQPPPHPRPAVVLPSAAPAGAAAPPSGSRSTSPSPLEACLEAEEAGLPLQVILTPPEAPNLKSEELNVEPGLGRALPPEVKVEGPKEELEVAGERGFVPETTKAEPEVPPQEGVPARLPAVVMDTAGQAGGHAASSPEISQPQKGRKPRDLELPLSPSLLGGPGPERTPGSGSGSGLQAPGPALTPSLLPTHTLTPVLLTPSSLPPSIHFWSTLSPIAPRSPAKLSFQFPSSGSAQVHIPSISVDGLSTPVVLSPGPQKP
# Summary of the method: as §1
# GABPA = target: T3, GABPA (Homo sapiens, UniProt Q06546 1-454)
# T3 sequence: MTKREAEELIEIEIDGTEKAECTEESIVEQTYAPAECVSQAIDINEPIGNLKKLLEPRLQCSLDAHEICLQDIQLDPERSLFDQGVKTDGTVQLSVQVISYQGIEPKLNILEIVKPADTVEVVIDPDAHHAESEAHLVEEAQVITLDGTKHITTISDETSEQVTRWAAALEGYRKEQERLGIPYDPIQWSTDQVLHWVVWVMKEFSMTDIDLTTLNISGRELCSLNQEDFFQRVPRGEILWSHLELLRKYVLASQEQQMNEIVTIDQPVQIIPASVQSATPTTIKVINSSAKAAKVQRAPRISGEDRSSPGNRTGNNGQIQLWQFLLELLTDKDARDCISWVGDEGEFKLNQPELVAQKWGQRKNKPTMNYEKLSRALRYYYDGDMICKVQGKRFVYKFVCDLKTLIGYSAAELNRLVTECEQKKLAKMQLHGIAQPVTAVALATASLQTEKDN
# Summary of the method: as §1
# ERG = target: T4, ERG (Homo sapiens, UniProt P11308 1-479)
# T4 sequence: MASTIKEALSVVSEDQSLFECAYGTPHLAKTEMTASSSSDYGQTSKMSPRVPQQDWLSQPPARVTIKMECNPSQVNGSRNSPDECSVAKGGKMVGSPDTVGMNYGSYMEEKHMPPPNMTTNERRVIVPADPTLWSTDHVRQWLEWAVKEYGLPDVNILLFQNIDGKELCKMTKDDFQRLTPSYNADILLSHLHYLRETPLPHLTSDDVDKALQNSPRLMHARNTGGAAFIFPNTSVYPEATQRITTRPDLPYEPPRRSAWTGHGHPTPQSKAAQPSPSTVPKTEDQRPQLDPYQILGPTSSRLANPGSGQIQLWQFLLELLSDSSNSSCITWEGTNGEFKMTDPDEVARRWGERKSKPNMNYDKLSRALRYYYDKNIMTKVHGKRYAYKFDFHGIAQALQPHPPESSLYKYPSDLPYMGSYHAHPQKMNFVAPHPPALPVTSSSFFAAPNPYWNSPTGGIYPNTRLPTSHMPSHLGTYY
# Summary of the method: as §1
# ELF1 = ELF1 (Homo sapiens, UniProt P32519 1-619)
# Summary of the method: as §1
# EHF = target: T5, EHF (Homo sapiens, UniProt Q9NZC4 1-300)
# T5 sequence: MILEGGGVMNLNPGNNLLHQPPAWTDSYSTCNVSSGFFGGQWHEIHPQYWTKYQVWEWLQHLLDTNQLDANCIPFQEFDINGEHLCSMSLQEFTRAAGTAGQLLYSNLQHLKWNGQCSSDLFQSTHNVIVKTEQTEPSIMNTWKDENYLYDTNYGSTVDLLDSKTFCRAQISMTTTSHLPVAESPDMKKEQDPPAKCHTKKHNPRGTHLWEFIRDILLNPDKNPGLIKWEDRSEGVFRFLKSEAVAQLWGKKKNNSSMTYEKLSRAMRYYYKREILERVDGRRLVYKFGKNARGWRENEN
# Summary of the method: as §1
# SPI1 = SPI1 (Homo sapiens, UniProt P17947 1-270)
# Summary of the method: as §1
# SPIB = SPIB (Homo sapiens, UniProt Q01892 1-262)
# Summary of the method: as §1
# ELK3 = target: T6, ELK3 (Homo sapiens, UniProt P41970 1-407)
# T6 sequence: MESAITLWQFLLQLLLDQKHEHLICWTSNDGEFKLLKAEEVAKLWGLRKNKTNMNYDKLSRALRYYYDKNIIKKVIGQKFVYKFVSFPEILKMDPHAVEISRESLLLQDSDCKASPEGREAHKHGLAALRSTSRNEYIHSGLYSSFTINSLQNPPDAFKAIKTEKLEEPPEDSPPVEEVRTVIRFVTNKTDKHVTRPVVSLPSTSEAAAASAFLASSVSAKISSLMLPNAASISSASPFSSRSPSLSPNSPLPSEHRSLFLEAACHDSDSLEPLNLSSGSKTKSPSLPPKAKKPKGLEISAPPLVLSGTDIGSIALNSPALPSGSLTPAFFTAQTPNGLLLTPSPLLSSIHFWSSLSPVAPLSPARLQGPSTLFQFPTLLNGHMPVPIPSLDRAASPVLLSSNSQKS
# Summary of the method: as §1
# SPIB, sequence (Q01892 whole entry): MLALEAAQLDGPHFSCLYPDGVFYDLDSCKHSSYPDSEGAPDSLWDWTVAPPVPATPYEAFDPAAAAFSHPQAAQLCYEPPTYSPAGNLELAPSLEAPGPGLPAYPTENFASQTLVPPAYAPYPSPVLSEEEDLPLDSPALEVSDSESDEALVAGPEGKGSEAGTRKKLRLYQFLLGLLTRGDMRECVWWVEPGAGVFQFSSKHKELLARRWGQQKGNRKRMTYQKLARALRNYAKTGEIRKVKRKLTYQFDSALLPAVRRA
# ELF1, sequence (P32519 whole entry): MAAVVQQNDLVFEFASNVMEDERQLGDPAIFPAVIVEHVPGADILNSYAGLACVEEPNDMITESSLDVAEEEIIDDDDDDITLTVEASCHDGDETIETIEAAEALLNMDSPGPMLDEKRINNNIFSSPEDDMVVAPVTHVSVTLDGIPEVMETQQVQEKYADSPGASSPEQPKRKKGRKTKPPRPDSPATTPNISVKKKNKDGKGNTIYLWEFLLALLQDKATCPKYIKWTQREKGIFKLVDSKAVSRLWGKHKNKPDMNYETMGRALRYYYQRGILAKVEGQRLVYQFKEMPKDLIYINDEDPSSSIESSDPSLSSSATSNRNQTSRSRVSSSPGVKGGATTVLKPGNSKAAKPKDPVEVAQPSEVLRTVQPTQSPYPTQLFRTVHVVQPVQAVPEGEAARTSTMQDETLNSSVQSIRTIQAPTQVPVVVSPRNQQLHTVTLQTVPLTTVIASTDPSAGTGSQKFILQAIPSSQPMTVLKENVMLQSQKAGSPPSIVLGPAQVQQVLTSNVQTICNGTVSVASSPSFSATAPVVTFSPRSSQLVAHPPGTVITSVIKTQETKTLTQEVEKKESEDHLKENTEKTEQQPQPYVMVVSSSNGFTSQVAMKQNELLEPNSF
sequence,measurement,setting,value
TCTCCA,binding signal,FLI1,"1.52 fold enrichment (6-mer frequency, TF over GST control)"
same,binding signal,ELK1,"1.46 fold enrichment (6-mer frequency, TF over GST control)"
same,binding signal,GABPA,"1.56 fold enrichment (6-mer frequency, TF over GST control)"
same,binding signal,ERG,"1.37 fold enrichment (6-mer frequency, TF over GST control)"
same,binding signal,ELF1,"1.43 fold enrichment (6-mer frequency, TF over GST control)"
same,binding signal,EHF,"1.55 fold enrichment (6-mer frequency, TF over GST control)"
same,binding signal,SPI1,"1.57 fold enrichment (6-mer frequency, TF over GST control)"
same,binding signal,SPIB,"1.44 fold enrichment (6-mer frequency, TF over GST control)"
same,binding signal,ELK3,"1.59 fold enrichment (6-mer frequency, TF over GST control)"
